Values without a mark were called inactive. Calls of active or inactive are those of the source.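 The calls were made as follows: active = thallium flux through the channel raised or lowered by more than 3 SD from vehicle-only wells, actives on both sides; inactive = the rest.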

The subject of the first assay is R275C/beta1. As to the kind of experiment: modulators of BK channel variants, profiling panel, selectivity assay, cell-based, U2OS BacMam, thallium flux, beta subunits (AID 1259406).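 Also: initial slope of Thallos dye fluorescence rise after thallium is added; log ratio against the mean of 0.3% DMSO vehicle wells on the same plate.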 The note with it: at 30 µM.
`N=c1nc(N2CCCCC2)cc(N)n1O`: the log fold change Tl+ flux is -0.0046.
For `CC(C)NCC(O)COc1cccc2[nH]ccc12` (centres undefined), the log fold change Tl+ flux is 0.00683.
Consider `CCn1cc(C(=O)O)c(=O)c2ccc(C)nc21`, for which the log fold change Tl+ flux is 0.0366.
The same measure, in the same setting: the result for `CN(C)C(=O)C(CCN1CCC(O)(c2ccc(Cl)cc2)CC1)(c1ccccc1)c1ccccc1` reads 0.0279; that for `Cc1cc(NS(=O)(=O)c2ccc(N)cc2)no1`, 0.00387.
Consider `CCCC(CCC)C(=O)O`, for which the log fold change Tl+ flux was -0.0394.
Take `COc1cc(Cc2cnc(N)nc2N)cc(OC)c1OC`: the log fold change Tl+ flux was -0.051.
For the compound `COC(=O)C1=C(C)NC(C)=C(C(=O)OCCN(C)Cc2ccccc2)C1c1cccc([N+](=O)[O-])c1` (centres undefined), the log fold change Tl+ flux is -0.044.
Turning to `O=C(CCCN1CCC(O)(c2ccc(Cl)cc2)CC1)c1ccc(F)cc1`, the log fold change Tl+ flux was 0.104 (active).
As for `COc1ccc2cc([C@H](C)C(=O)O)ccc2c1`, the log fold change Tl+ flux was -0.0361.
In the case of `COc1c2occc2cc2ccc(=O)oc12`, the log fold change Tl+ flux is -0.00904.
On the same count and under the same terms, for `NC(=O)c1cccnc1` the value was 0.0353; for `CN/C(=C\[N+](=O)[O-])NCCSCc1ccc(CN(C)C)o1`, 0.0242.
In the case of `CNCCCN1c2ccccc2CCc2ccccc21`, the log fold change Tl+ flux was 0.17 (active).
`CN1C(=O)CC[C@H]1c1cccnc1`: the log fold change Tl+ flux is -0.0358.
`CCCC(=O)Nc1ccc(OCC(O)CNC(C)C)c(C(C)=O)c1` (centres undefined): the log fold change Tl+ flux was -0.0201.
With `O=C(O)CCc1nc(-c2ccccc2)c(-c2ccccc2)o1`, the log fold change Tl+ flux was 0.113 (active).
For the compound `CC(C)OC(=O)C(C)(C)Oc1ccc(C(=O)c2ccc(Cl)cc2)cc1`, the log fold change Tl+ flux is -0.021.
For `CC(C(=O)O)c1cccc(C(=O)c2ccccc2)c1` (centres undefined), the log fold change Tl+ flux is -0.000822.
On to `CN1CCN(C2=Nc3cc(Cl)ccc3Nc3ccccc32)CC1`, for which the log fold change Tl+ flux was 0.156 (active).

The test system of the next assay is R275C/beta2Delta. The description is as above. The note with it: at 30 µM.
Regarding `N=c1nc(N2CCCCC2)cc(N)n1O`, the log fold change Tl+ flux is -0.0232.
For `CC(C)NCC(O)COc1cccc2[nH]ccc12` (centres undefined), the log fold change Tl+ flux is -0.0133.
`CCn1cc(C(=O)O)c(=O)c2ccc(C)nc21`: the log fold change Tl+ flux is 0.000751.
On to `CN(C)C(=O)C(CCN1CCC(O)(c2ccc(Cl)cc2)CC1)(c1ccccc1)c1ccccc1`, for which the log fold change Tl+ flux is -0.504 (active).
Same read-out and setting: for `Cc1cc(NS(=O)(=O)c2ccc(N)cc2)no1` the value was -0.00735; for `CCCC(CCC)C(=O)O`, 0.0234; for `COc1cc(Cc2cnc(N)nc2N)cc(OC)c1OC`, -0.0321.
In the case of `COC(=O)C1=C(C)NC(C)=C(C(=O)OCCN(C)Cc2ccccc2)C1c1cccc([N+](=O)[O-])c1` (centres undefined), the log fold change Tl+ flux was 0.0144.
As for `O=C(CCCN1CCC(O)(c2ccc(Cl)cc2)CC1)c1ccc(F)cc1`, the log fold change Tl+ flux was -0.165 (active).
Consider `COc1ccc2cc([C@H](C)C(=O)O)ccc2c1`, for which the log fold change Tl+ flux was -0.0194.
As for `COc1c2occc2cc2ccc(=O)oc12`, the log fold change Tl+ flux was 0.0233.
The same measure, in the same setting: the result for `NC(=O)c1cccnc1` reads 0.0215; that for `CN/C(=C\[N+](=O)[O-])NCCSCc1ccc(CN(C)C)o1`, -0.00414; that for `CNCCCN1c2ccccc2CCc2ccccc21`, 0.152 (active).
On the same count and under the same terms, the result for `CN1C(=O)CC[C@H]1c1cccnc1` reads -0.0502.
The same measure, in the same setting: the result for `CCCC(=O)Nc1ccc(OCC(O)CNC(C)C)c(C(C)=O)c1` (centres undefined) reads -0.0513; that for `O=C(O)CCc1nc(-c2ccccc2)c(-c2ccccc2)o1`, 0.0648.
Consider `CC(C)OC(=O)C(C)(C)Oc1ccc(C(=O)c2ccc(Cl)cc2)cc1`, for which the log fold change Tl+ flux is 0.00724.
On the same count and under the same terms, the result for `CC(C(=O)O)c1cccc(C(=O)c2ccccc2)c1` (centres undefined) reads -0.0306; that for `CN1CCN(C2=Nc3cc(Cl)ccc3Nc3ccccc32)CC1`, 0.106 (active).

A further assay concerns R275C/beta4. The assay is described as above. Conditions: at 30 µM.
For the compound `N=c1nc(N2CCCCC2)cc(N)n1O`, the log fold change Tl+ flux is 0.0196.
`CC(C)NCC(O)COc1cccc2[nH]ccc12` (centres undefined): the log fold change Tl+ flux was -0.00429.
With `CCn1cc(C(=O)O)c(=O)c2ccc(C)nc21`, the log fold change Tl+ flux is 0.0726.
As for `CN(C)C(=O)C(CCN1CCC(O)(c2ccc(Cl)cc2)CC1)(c1ccccc1)c1ccccc1`, the log fold change Tl+ flux was -0.104.
For the compound `Cc1cc(NS(=O)(=O)c2ccc(N)cc2)no1`, the log fold change Tl+ flux is -0.0559.
Take `CCCC(CCC)C(=O)O`: the log fold change Tl+ flux is 0.0354.
As to `COc1cc(Cc2cnc(N)nc2N)cc(OC)c1OC`, the log fold change Tl+ flux was 0.00256.
The same measure, in the same setting: for `COC(=O)C1=C(C)NC(C)=C(C(=O)OCCN(C)Cc2ccccc2)C1c1cccc([N+](=O)[O-])c1` (centres undefined) the value was 0.196 (active); for `O=C(CCCN1CCC(O)(c2ccc(Cl)cc2)CC1)c1ccc(F)cc1`, -0.0662.
In the case of `COc1ccc2cc([C@H](C)C(=O)O)ccc2c1`, the log fold change Tl+ flux is -0.0294.
In the case of `COc1c2occc2cc2ccc(=O)oc12`, the log fold change Tl+ flux is 0.0801.
As to `NC(=O)c1cccnc1`, the log fold change Tl+ flux was 0.0149.
`CN/C(=C\[N+](=O)[O-])NCCSCc1ccc(CN(C)C)o1`: the log fold change Tl+ flux was -0.0213.
Take `CNCCCN1c2ccccc2CCc2ccccc21`: the log fold change Tl+ flux was 0.123.
As to `CCCC(=O)Nc1ccc(OCC(O)CNC(C)C)c(C(C)=O)c1` (centres undefined), the log fold change Tl+ flux was 0.0245.
In the case of `O=C(O)CCc1nc(-c2ccccc2)c(-c2ccccc2)o1`, the log fold change Tl+ flux is 0.0678.
With `CC(C)OC(=O)C(C)(C)Oc1ccc(C(=O)c2ccc(Cl)cc2)cc1`, the log fold change Tl+ flux was 0.00518.
In the case of `CC(C(=O)O)c1cccc(C(=O)c2ccccc2)c1` (centres undefined), the log fold change Tl+ flux was 0.00182.
Consider `CN1CCN(C2=Nc3cc(Cl)ccc3Nc3ccccc32)CC1`, for which the log fold change Tl+ flux is 0.137 (active).
